This passage reports growth inhibition, inhibition and outcome results from PubChem BioAssay.

A number with no mark means an inactive call. For some of these results: Potency and affinity values are given separately. Active and inactive are the calls of the source. Unless noted, how the calls were made is not given here.

A short description of assay [1]: antimalarial activity against Dd2 strain (AID 2302;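 active means growth inhibition above 50% at the single 2 µM test dose, taken to imply half-maximal potency below 2 µM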;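 further: 0% = DMSO untreated growth and 100% = chloroquine plus artemisinin killed control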). As to conditions: P. falciparum Dd2 in RBCs, LDH growth readout, 72 h; at 2 µM; stronger effect = higher value.
Assay [2] in a line: HepG2 cytotoxicity, primary screen, cytotoxicity control for P. falciparum antimalarial project, cell-based, ATP luminescence (AID 2303;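 active means inhibition above 50%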;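 further: 0% = DMSO wells and 100% = digitonin-killed cells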). To be noted: HepG2 viability, 24-48 h, at 10 µM, stronger effect = higher value.
Assay [3] has as its target L-lactate dehydrogenase (Plasmodium falciparum (isolate CDC / Honduras)) (UniProt Q27743). Briefly: PfLDH activity inhibition – cell lysate, 3D7 strain, counter-screen for P. falciparum growth inhibition project (AID 2304).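 Further: 0% = vehicle and 100% = reference inhibitor.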 As to conditions: P. falciparum 3D7 crude extract, LDH APAD/NBT absorbance; at 2 µM; stronger effect = higher value.
The nature of assay [4]: inhibition of 3D7 malaria parasite growth – strain 3D7 (AID 2306).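 Further: 0% = DMSO wells and 100% = chloroquine plus artemisinin control wells.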 As to conditions: P. falciparum 3D7 erythrocytic growth, LDH absorbance, 72 h; at 2 µM; stronger effect = higher value.
Assay [5] has as its target Calcium-dependent protein kinase 1 (Plasmodium falciparum (isolate 3D7)) (UniProt P62344). Briefly: PfCDPK1 kinase inhibitors, biochemical, TCAMS library (AID 1159585; cut-off not given, nearly all actives have IC50 up to about 0.98 µM;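 further: inhibitors leave more ATP so luminescence rises with inhibition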). As to conditions: recombinant PfCDPK1, Kinase-Glo ATP depletion luminescence. (In general: Kinase-Glo reads ATP consumption through a luciferase reaction.)
Assay [6] concerns the target Plasmodium falciparum protein kinase 6 (PK6, PF3D7_1337100) (UniProt Q8IDW1). The assay is described as follows: PfPK6 kinase inhibitors, biochemical, TCAMS library (AID 1159586). To be noted: recombinant PfPK6, Kinase-Glo ATP depletion luminescence.
Assay [7] has as its target Protein kinase 7 (PK7), Plasmodium falciparum 3D7 (PF3D7_0213400) (UniProt Q7YTF7). Briefly: inhibition of Plasmodium PK7 catalytic activity – biochemical, TCAMS antimalarial set, Kinase-Glo luminescence (AID 1159587). As to conditions: recombinant PfPK7, Kinase-Glo ATP depletion luminescence.
Assay [8] addresses Calcium-dependent protein kinase 4 (Plasmodium falciparum (isolate 3D7)) (UniProt Q8IBS5). The assay is described as follows: PfCDPK4 kinase inhibitors, biochemical, TCAMS library (AID 1159588; cut-off not given, nearly all actives have IC50 up to about 0.91 µM). As to conditions: recombinant PfCDPK4, Kinase-Glo ATP depletion luminescence.

Calcium-dependent protein kinase 4 (Plasmodium falciparum (isolate 3D7)), sequence (Q8IBS5 whole entry, looked up): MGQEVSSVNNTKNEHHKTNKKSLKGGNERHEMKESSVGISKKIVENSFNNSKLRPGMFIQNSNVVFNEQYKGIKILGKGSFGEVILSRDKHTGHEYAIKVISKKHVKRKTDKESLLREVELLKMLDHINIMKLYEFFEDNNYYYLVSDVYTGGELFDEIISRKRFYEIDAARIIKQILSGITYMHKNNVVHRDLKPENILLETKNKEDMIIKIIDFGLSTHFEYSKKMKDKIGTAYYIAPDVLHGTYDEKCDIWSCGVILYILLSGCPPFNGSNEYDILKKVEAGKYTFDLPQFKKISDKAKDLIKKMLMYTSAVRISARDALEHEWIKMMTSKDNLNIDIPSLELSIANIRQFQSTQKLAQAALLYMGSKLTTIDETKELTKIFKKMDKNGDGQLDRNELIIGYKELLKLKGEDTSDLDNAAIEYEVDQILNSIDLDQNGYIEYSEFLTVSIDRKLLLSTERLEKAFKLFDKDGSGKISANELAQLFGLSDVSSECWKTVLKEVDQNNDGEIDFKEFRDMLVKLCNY
L-lactate dehydrogenase (Plasmodium falciparum (isolate CDC / Honduras)), sequence (Q27743 whole entry, looked up): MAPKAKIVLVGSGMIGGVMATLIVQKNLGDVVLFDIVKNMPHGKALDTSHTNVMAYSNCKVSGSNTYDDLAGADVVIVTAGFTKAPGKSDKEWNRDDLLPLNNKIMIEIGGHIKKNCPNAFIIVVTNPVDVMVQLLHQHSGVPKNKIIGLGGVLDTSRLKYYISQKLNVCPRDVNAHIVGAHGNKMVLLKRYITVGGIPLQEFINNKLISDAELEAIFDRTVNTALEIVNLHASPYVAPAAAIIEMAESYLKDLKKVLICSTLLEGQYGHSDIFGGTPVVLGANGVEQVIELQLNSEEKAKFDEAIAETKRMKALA
Plasmodium falciparum protein kinase 6 (PK6, PF3D7_1337100), sequence (Q8IDW1 1-305): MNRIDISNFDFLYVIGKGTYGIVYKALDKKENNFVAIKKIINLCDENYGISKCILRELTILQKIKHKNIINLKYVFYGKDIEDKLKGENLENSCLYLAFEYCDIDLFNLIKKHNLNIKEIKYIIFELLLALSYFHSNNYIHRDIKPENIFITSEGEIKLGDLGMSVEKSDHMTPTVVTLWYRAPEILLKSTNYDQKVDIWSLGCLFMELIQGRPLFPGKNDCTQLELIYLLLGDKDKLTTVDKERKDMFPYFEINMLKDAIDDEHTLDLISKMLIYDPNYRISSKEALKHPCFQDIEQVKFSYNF
Calcium-dependent protein kinase 1 (Plasmodium falciparum (isolate 3D7)), sequence (P62344 whole entry, looked up): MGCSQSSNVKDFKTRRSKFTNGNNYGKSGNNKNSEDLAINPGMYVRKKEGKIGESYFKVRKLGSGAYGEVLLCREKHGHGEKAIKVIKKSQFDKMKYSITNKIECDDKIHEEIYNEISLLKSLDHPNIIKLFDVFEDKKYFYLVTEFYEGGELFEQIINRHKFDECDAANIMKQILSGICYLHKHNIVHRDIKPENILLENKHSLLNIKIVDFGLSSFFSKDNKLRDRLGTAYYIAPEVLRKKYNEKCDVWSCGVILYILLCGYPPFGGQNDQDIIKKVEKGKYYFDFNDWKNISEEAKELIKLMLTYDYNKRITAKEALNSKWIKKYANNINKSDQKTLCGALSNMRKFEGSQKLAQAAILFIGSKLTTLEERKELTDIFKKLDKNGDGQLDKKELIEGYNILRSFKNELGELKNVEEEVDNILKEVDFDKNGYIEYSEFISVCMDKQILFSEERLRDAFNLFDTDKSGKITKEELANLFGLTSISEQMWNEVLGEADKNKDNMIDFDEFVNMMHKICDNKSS
Protein kinase 7 (PK7), Plasmodium falciparum 3D7 (PF3D7_0213400), sequence (Q7YTF7 1-343): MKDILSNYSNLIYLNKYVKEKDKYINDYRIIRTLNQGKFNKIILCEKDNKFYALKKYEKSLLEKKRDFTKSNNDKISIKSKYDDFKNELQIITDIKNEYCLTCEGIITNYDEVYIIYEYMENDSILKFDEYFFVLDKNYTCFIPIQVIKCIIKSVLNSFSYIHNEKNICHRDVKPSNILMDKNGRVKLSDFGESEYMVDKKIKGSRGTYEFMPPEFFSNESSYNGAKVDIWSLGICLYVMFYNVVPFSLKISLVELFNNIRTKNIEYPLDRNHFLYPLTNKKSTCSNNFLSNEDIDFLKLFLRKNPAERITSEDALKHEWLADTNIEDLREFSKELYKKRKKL

Take `O=C(/C=C/c1ccc(Cl)c(Cl)c1)N1CCCC(CCCN2CCC(c3c[nH]c4ccccc34)CC2)C1` (stereo not given): the growth inhibition in assay [1] is 15%; in assay [4] it was 89% (active). The values for the inhibition in assay [2] and in assay [3] were 30% and -1%, respectively. Also, the result in assay [5], in assay [6], in assay [7] and in assay [8] was inactive.

Regarding `COCC(C)n1c(SC(C)C(=O)Nc2cc([N+](=O)[O-])ccc2Cl)nc2ccccc2c1=O` (stereo not given), the growth inhibition is 94% (active) in assay [1] and 95% (active) in assay [4]. For the same compound, the inhibition (as a rule, the drop in the measured response relative to a control, in per cent) in assay [2] was -8%; in assay [3], 2%. In addition, the result in assay [5], in assay [6], in assay [7] and in assay [8] was inactive.

Consider `COC(=O)c1ccc(-c2ccc(C(=O)NCC3CCN(c4nc(N)c5cc(OC)c(OC)cc5n4)CC3)cc2)cc1`, for which the growth inhibition in assay [1] is 100% (active); in assay [4], 98% (active). Further, the values for the inhibition in assay [2] and in assay [3] were 53% (active) and -4%, respectively. Further, the result in assay [5], in assay [6], in assay [7] and in assay [8] was inactive.

As to `O=S1(=O)NC2(CCN(CCc3ccc(Cl)cc3)CC2)Nc2cc(F)cc(F)c21`, the values for the growth inhibition in assay [1] and in assay [4] were 5% and 86% (active), respectively. The figures for the inhibition in assay [2] and in assay [3] were 7% and -1%, respectively. Further, the outcome in assay [5], in assay [6], in assay [7] and in assay [8] was inactive.

For the compound `CCNc1cc(C(=O)N[C@@H](Cc2ccccc2Cl)[C@H](O)CNC2CCCCC2)cc(N2CCCCS2(=O)=O)c1`, the growth inhibition in assay [1] is 97% (active); in assay [4], 99% (active). For the same compound, the inhibition in assay [2] was 6%; in assay [3], 0%. For the same compound, the outcome in assay [5], in assay [6], in assay [7] and in assay [8] was inactive.

On to `Cc1cc(N[C@@H](CC(C)C)C(=O)NCc2cccc(F)c2)nc(NCCc2ccccc2)n1`, for which the values for the growth inhibition in assay [1] and in assay [4] were 33% and 88% (active), respectively. For the same compound, the inhibition in assay [2] was 6%; in assay [3], -1%. The outcome in assay [5], in assay [6], in assay [7] and in assay [8] was inactive.

Regarding `CCN(CC1CCN(CC2(O)CCOCC2)CC1)c1cc(C)nc(Nc2ccc(Cl)cc2)n1`, the growth inhibition in assay [1] was 99% (active); in assay [4], 101% (active). Also, the inhibition in assay [2] is 34%; in assay [3], -4%. The result in assay [5], in assay [6], in assay [7] and in assay [8] was inactive.

In the case of `CC(=O)Nc1cccc(/C=C/C(=O)N2CCC(N3CCCCC3)CC2)c1`, the growth inhibition is 0% in assay [1] and 96% (active) in assay [4]. The inhibition in assay [2] and in assay [3] was 1% each time. Besides, the result in assay [5], in assay [6], in assay [7] and in assay [8] was inactive.

Regarding `COc1ccc(Nc2nccc(NCC(O)c3cccc(C(F)(F)F)c3)n2)cc1` (stereo not given), the values for the growth inhibition in assay [1] and in assay [4] were 33% and 98% (active), respectively. For the same compound, the inhibition in assay [2] was 22%; in assay [3], -2%. The result in assay [5], in assay [6], in assay [7] and in assay [8] was inactive.

Take `CN1CCN(c2ncnc3ccc(NC(=O)Nc4ccc(Cl)c(Cl)c4)cc23)CC1`: the growth inhibition in assay [1] was 89% (active); in assay [4] it was 100% (active). The results for the inhibition in assay [2] and in assay [3] were 7% and -2%, respectively. Moreover, the result in assay [5], in assay [6], in assay [7] and in assay [8] was inactive.

In the case of `COc1ccc2nccc(NCC3(O)CCN(CCc4ccc5c(c4)OCCO5)CC3)c2n1`, the growth inhibition in assay [1] was 87% (active); in assay [4], 100% (active). In addition, the inhibition in assay [2] is 35%; in assay [3] it was 3%. Moreover, the result in assay [5], in assay [6], in assay [7] and in assay [8] was inactive.

Turning to `CCCCCCN1CCCN(Cc2ccc(C(=O)Nc3ccc(C(C)C)cc3)cc2)CC1`, the growth inhibition in assay [1] is 50% (active); in assay [4] it was 93% (active). Besides, the inhibition is 40% in assay [2] and -4% in assay [3]. Besides, the result in assay [5], in assay [6], in assay [7] and in assay [8] was inactive.

For `Cc1[nH]c(C)c(-c2ccc(OCc3ccc(OC(F)(F)F)cc3)nc2)c(=O)c1Br`, the growth inhibition in assay [1] is 97% (active); in assay [4], 98% (active). The inhibition is 10% in assay [2] and 7% in assay [3]. The outcome in assay [5], in assay [6], in assay [7] and in assay [8] was inactive.

As to `Fc1cc(Cl)ccc1Nc1ccnc2cc(-c3ccc(CN4CCNCC4)o3)ccc12`, the results for the growth inhibition in assay [1] and in assay [4] were 99% (active) and 100% (active), respectively. Moreover, the inhibition was 16% in assay [2] and 1% in assay [3]. For the same compound, the outcome in assay [5], in assay [6], in assay [7] and in assay [8] was inactive.

For `CC1(C)N=C(N)N=C(N)N1OCc1ccc2ccccc2c1`, the growth inhibition in assay [1] is 97% (active); in assay [4] it was 94% (active). Besides, the inhibition is 65% (active) in assay [2] and -9% in assay [3]. Besides, the outcome in assay [5], in assay [6], in assay [7] and in assay [8] was inactive.

Take `O=C(NCCCN1CCCC1=O)c1cnc(N2CCC(Oc3ccccc3)CC2)c(Cl)c1`: the results for the growth inhibition in assay [1] and in assay [4] were 93% (active) and 97% (active), respectively. Further, the results for the inhibition in assay [2] and in assay [3] were 7% and -2%, respectively. Also, the result in assay [5], in assay [6], in assay [7] and in assay [8] was inactive.

For the compound `COC(=O)c1cccc(CNCc2cccc(-c3ccc(-c4nc5ccccc5[nH]4)s3)c2)c1`, the growth inhibition is 59% (active) in assay [1] and 93% (active) in assay [4]. Moreover, the inhibition is -2% in assay [2] and -6% in assay [3]. For the same compound, the outcome in assay [5], in assay [6], in assay [7] and in assay [8] was inactive.

Take `COC(=O)C(=O)c1c(-c2ccccc2)c(-c2ccc(OC)c(OC)c2)c2c3cc(OC)c(OC)cc3ccn12`: the growth inhibition is 89% (active) in assay [1] and 97% (active) in assay [4]. Moreover, the figures for the inhibition in assay [2] and in assay [3] were 2% and -1%, respectively. For the same compound, the result in assay [5], in assay [6], in assay [7] and in assay [8] was inactive.

Regarding `O=C(Nc1cccnc1)c1ccc(-c2cc3ccncc3cc2OC2CCNCC2)s1`, the growth inhibition was 12% in assay [1] and 97% (active) in assay [4]. Moreover, the inhibition in assay [2] was -5%; in assay [3], 1%. Also, the outcome in assay [5], in assay [6], in assay [7] and in assay [8] was inactive.

Take `CN(CCCN(C)c1cc(NC(=O)c2ccc(F)cc2)ccn1)Cc1cccc(O)c1`: the growth inhibition was 0% in assay [1] and 90% (active) in assay [4]. The inhibition is 2% in assay [2] and 1% in assay [3]. Besides, the result in assay [5], in assay [6], in assay [7] and in assay [8] was inactive.
